Results filed as inconclusive are left out. A number with no mark means an inactive call. Calls follow the shape of the dose curve; as a rule, active = well fitted inhibition curve with a large enough effect; inconclusive = small, poorly fitted or top-dose-only effect; inactive = flat fitted curve, though single readings scatter.
These compounds were tested against Lysine-specific demethylase 5B (Homo sapiens) (UniProt Q9UGL1) (assay: Optimization screen for KDM5B Histone Demethylases FDH coupled qHTS against the LOPAC library (AID 1347166; also: 0% is about no effect)). Settings: KDM5B demethylation, FDH-coupled NADH fluorescence (FDH is formaldehyde dehydrogenase); series mostly up to 57.5 µM; activity, negative = inhibition: at the top concentration.
Excerpt: Assay Submitter (PI): Qin Yan, Ph.D. (Yale University) and Xiaodong Cheng, Ph.D. (MD Anderson)
This project was funded as part of the NCI NEXT Program and Chemical Biology Consortium (CBC)
The histone demethylases, KDM5A and KDM5B catalyze the demethylation of lysine 4 on histone H3 (H3K4me3/2). They
are overexpressed in a variety of cancers and have been implicated in cancer cell growth, metastasis, drug resistance, and tumor growth. KDM5A is amplified and overexpressed in breast and gastric cancer; and is translocated in leukemia. While KDM5B is highly expressed in human mammary tumors and breast cancer cell lines, but not in normal adult breast tissue. Moreover, knockdown of KDM5B leads to upregulation of tumor suppressor genes, including BRCA1. The goal of this project is to employ qHTS to identify selective small molecule inhibitors of KDM5A/B demethylase activity to better understand the role of KDM5 in cancer and to develop novel therapies.
We employed an FDH-coupled assay previously reported by Sakurai et al. to monitor in vitro KDM5 demethylase activity. Compounds showing dose response inhibition are re-acquired, validated, and tested for non-specific interference with the formaldehyde dehydrogenase (FDH) counterscreen. True inhibitors are validated using an AlphaLisa secondary screen, which employs an H3K4(me2-1)-specific antibody to monitor demethylation of a biotin-tagged H3K4(me3) peptide substrate. Inhibitors are profiled against KDM4A and KDM6A AlphaLisa counterscreens to determine level of demethylase specificity; and against the TruHits counterscreen to eliminate non-specific inhibitory activity on the AlphaLISA detection method. Selective inhibitors identified from the primary and secondary screening are tested in cells using immunofluorescence to monitor global H3K4 tri-methylation as a measure of KDM5A/B inhibition. This assay is run against the NCGC Lopac collection of about 1,200 compounds to evaluate its amenability to quantitative High Throughput Screening (qHTS) platform.
Early Translation Branch (ETB)
National Center for Advancing Translational Sciences (NCATS), Rockville, MD
National Institute of Health (NIH), Bethesda, Maryland
[1] Sakurai, M et al. A miniaturized screen for inhibitors of Jumonji histone demethylases. Mol Biosyst. 2010 Feb;6(2):357-64. doi: 10.1039/b912993f. Epub 2009 Oct 8.
1536-well Black, solid bottom, medium binding assay plate is purchased from Greiner Bio-one. The enzymes (KDM5B) and substrate (H3K4me3/2) are provided by the principal investigators. The buffer for this assay is composed of 50mM HEPES at pH 7.5 with 0.01% Tween-20.
FDH coupled qHTS protocol:
Three microliter enzyme mix (buffer + 200nM KDM5BDeltaAP final concentration) is dispensed into the assay plate using the BioRAPTR Flying Reagent Dispenser (FRD; Beckton-Dickenson). Compound (at various final concentration) and control solution is pin transferred to the assay plate using the Kalypsys 1536-pin tool apparatus. The assay plate is incubated for 10 min at room temperature followed by addition of 1uL substrate mix (buffer + 100uM ascorbic acid, 50uM ferrous ammonium sulfate, 12.5uM H3K4Me3, 25uM a-ketoglutarate, 0.25 mM NAD+, 0.25 U/mL formaldehyde dehydrogenase using the FRD yielding a total reaction volume of 4 uL. Initial fluorescence (Read1) is detected using the PerkinElmer ViewLux plate reader equipped with 340 nm excitation and 450 nm emission filters. The final fluorescence (Read2) signal is obtained after 30 min of room temperature incubation. Delta RFU is calculated (Read2 - Read1) and is used to generated dose response curves

Sequence of Lysine-specific demethylase 5B (Homo sapiens) (Q9UGL1 whole entry, looked up): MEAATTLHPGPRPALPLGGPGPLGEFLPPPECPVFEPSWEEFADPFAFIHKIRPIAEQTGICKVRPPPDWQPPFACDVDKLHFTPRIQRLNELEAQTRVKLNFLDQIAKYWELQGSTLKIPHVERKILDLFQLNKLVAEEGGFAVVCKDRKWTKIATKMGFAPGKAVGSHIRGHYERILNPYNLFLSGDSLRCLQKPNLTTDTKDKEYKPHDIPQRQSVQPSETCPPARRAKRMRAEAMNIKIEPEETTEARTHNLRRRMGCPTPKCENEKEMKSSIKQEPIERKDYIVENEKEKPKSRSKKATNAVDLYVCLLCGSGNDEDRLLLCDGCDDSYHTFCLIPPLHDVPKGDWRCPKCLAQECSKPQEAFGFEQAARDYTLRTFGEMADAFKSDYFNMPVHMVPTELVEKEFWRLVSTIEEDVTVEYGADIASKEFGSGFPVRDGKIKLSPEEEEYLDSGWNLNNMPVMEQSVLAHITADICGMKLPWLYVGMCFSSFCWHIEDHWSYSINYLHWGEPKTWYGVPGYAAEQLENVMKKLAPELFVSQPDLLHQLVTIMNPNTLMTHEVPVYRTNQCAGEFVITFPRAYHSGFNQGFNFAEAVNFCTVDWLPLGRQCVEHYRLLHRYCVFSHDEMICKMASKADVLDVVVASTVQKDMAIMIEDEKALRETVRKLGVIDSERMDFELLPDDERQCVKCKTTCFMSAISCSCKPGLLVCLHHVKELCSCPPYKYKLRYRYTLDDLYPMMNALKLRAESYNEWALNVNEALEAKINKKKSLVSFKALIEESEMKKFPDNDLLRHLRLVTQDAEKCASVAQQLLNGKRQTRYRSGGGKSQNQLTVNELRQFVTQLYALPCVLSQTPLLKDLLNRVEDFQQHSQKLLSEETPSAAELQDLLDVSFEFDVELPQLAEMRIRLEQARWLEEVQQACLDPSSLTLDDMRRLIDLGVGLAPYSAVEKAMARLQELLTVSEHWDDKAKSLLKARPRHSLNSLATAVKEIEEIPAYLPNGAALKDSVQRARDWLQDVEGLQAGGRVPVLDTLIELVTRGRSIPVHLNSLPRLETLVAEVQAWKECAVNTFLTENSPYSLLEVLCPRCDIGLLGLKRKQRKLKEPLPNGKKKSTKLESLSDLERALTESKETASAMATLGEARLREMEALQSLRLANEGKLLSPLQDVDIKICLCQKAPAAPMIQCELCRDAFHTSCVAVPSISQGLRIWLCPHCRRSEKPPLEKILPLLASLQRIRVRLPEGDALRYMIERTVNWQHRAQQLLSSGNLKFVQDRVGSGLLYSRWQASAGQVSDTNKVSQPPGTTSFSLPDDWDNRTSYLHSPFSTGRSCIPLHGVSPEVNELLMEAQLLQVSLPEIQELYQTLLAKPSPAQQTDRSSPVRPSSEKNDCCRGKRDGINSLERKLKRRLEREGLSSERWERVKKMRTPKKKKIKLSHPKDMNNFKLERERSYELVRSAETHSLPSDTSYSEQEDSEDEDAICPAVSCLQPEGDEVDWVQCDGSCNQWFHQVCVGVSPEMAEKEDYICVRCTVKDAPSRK

Row | SMILES | activity, negative = inhibition
1 | Nc1ncnc2n[nH]c(Nc3ccc(F)cc3)c12 | -6.95%
2 | Cc1nn(-c2ccccc2)c(C)c1/C=N/N1CCN(Cc2ccccc2)CC1 | -5.05%
3 | O=C1NC(=O)/C(=C/c2ccc3c(c2)OC(F)(F)O3)S1 | -12.9%
4 | CN(C)c1cc2c(Nc3ccc4c(cnn4Cc4ccccc4)c3)ncnc2cn1 | -14.8%
5 | CCN(CC)CCNC(=O)c1ccc(NS(C)(=O)=O)cc1 | -2.41%
6 | NC(N)=NCCCCN=C(N)N | -7.39%
7 | C[N+](C)(C)CCO | 1.03%
8 | COC(=O)C1=CO[C@@H](O)[C@@H]2C(CO)=CC[C@H]12 | -10.1%
9 | O=[N+]([O-])c1ccc(-c2nc(-c3ccc(F)cc3)c(-c3ccncc3)[nH]2)cc1 | -17.6%
10 | O=C1NC(c2cccc([N+](=O)[O-])c2)=CCN1c1ccccc1O | -7.48%
11 | N[C@@H](Cn1ccc(=O)c(O)c1)C(=O)O | 2.65%
12 | COc1ccccc1N1CCN(CCN2C(=O)CC3(CCCC3)CC2=O)CC1 | -7.11%
13 | Cn1cnc2c(NCc3ccccc3)nc(NCCO)nc21 | -5.69%
14 | Clc1ccc2c(c1)N=C(N1CCNCC1)c1ccccc1N2 | -6.66%

— PubChem BioAssay (NCATS)
